We go through six molecules from PubChem BioAssay.

Experiment [1] is described as follows: modulation of C. elegans fzo-1 (AID 1259413).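 Further: fzo-1 mutant C. elegans worms in liquid wells.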 To be noted: C. elegans fzo-1 modulator screen, mean read-out; stronger effect = higher value.
Experiment [2] in a line: compounds altering circadian rhythm period length – cell-based, LOPAC library, luminescence reporter (AID 2774).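 Further: values are relative to mean of DMSO wells on each plate.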 To be noted: circadian reporter cells, at 7 µM, actives lie on both sides.
Experiment [3] can be described thus: P. berghei load reduction in hepatocytes – cell-based, HepG2, luciferase luminescence, HepG2 viability, primary screen (AID 624349; in the data active means parasite load remaining mostly below about 12%, no sharp cut-off; inactive means mostly above about 10%;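 further: 100% = mean of DMSO negative control wells on the same plate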). To be noted: P. berghei liver stage in HepG2, luciferase luminescence, concentration not given here; parasite load remaining: stronger effect = lower value; viability: measured here: HepG2 viability without parasites.
In experiment [4] the test system is Hepatitis C virus NS3 helicase. Put plainly: blockers of NS3h binding to ssDNA – biochemical, fluorescence polarization, LOPAC1280 library, primary screen (AID 687035; in the data active means inhibition above about 37%). To be noted: Purified HCV NS3 helicase, Cy5-dT15 ssDNA binding fluorescence polarization; stronger effect = higher value; concentration not given here.
Experiment [5] can be described thus: compounds altering Cy5-DNA-NS3h complex signal – biochemical, LOPAC1280, artefact control for HCV NS3 helicase inhibitor project (AID 687037). To be noted: Cy5-DNA-NS3h complex fluorescence interference counterscreen. Background: Counterscreens check selectivity or assay interference.
Experiment [6] in a line: signal quenchers or enhancers, Cy5 substrate/SSB – biochemical, NIH Clinical Collection, E. coli SSB, artefact control for HCV NS3 helicase inhibitor project (AID 743268). To be noted: Cy5-oligo bound E. coli SSB, fluorescence interference.
The test system of experiment [7] is Hepatitis C virus NS3 helicase. Put plainly: blockers of NS3h binding to DNA – biochemical, fluorescence polarization, NIH Clinical Collection, primary screen (AID 743270). To be noted: NS3 helicase binding to Cy5-dT15 DNA, stronger effect = higher value, concentration not given here. On the technique in general: Fluorescence polarisation rises when a labelled molecule tumbles more slowly, as on binding a larger partner.

Experiment [8] deals with Single-stranded DNA-binding protein (Escherichia coli (strain K12)) (UniProt P0AGE0). Put plainly: SSB-ssDNA binding inhibitors – biochemical, fluorescence polarization, NIH Clinical Collection, counter-screen for HCV NS3 helicase inhibitor project (AID 743271; in the data active means inhibition above about 28%). To be noted: E. coli SSB-DNA binding, stronger effect = higher value, concentration not given here.
A short description of experiment [9]: compounds distorting NS3 helicase fluorescence signal – biochemical, NIH Clinical Collection, artefact control for HCV NS3 helicase inhibitor project (AID 743272).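 Further: HCV NS3 helicase with a Cy5 labelled single stranded DNA probe.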 To be noted: fluorescence interference counterscreen, HCV NS3 helicase assay; stronger effect = lower value.
Experiment [10] has as its system Neuropilin-2 / VEGF-C interaction (human). Description: small molecules blocking Neuropilin-2/VEGF-C interaction – biochemical, microplate binding format, z-score (AID 743281). To be noted: microplate NRP2/VEGF-C binding assay; stronger effect = lower value.
The test system of experiment [11] is Aerobactin synthetase IucA (Klebsiella pneumoniae). Description: inhibition of K. pneumoniae IucA enzyme – biochemical, Tocris library, absorbance (AID 1345561).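 Further: 100% = enzyme without compound and 0% = no enzyme.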 To be noted: purified IucA enzyme assay, absorbance (OD) read-out; stronger effect = lower value;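 tested at 8 µM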.
A short description of experiment [12]: viability loss with induced miR-34 in A549 – imaging, A549 dox-inducible miR-34, nuclei and caspase counts, primary screen (AID 1347080;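 active means compounds whose cell count with miR-34 switched on is under 0.7 times the count with it off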). To be noted: A549 miR-34 inducible, Hoechst nuclei count, 48 h.
Experiment [13] is described as follows: blockers of cellular phospholipid synthesis – cell-based, LOPAC library, screen 4, primary screen (AID 1347384). To be noted: animal cells, phospholipid biosynthesis inhibition screen; at 10 µM.
Experiment [14] is described as follows: galactose survival enhancers in mitochondrial complex I cybrids – cell-based, galactose medium, ATP luminescence, primary screen (AID 1645843;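 active means z-score of at least 1.8 in each of two replicates, scored against plate mean and spread of sample wells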;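 further: positive z means more ATP and so rescue of galactose-driven cybrid death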). To be noted: complex I mutant cybrid cells, 72 h, stronger effect = higher value.
Experiment [15] in a line: compounds altering viability of human ES cells (AID 493140).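 Further: cells exposed to compounds for four days before counting.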 To be noted: human embryonic stem cell survival screen; stronger effect = higher value.
A short description of experiment [16]: viability loss in pontine glioma line – cell-based, SU-DIPG-XVII, MIPE5.0, CellTiter-Glo, qHTS, dose response (AID 1347060; cut-off not given, nearly all actives have AC50 up to about 26 µM). To be noted: CellTiter-Glo ATP luminescence. In general terms: ATP-based viability assays read luminescence as a measure of living cells.
A short description of experiment [17]: viability loss in pontine glioma line – cell-based, JHH-DIPG-1, MIPE4.0, CellTiter-Glo, qHTS, dose response (AID 1347062; cut-off not given, nearly all actives have AC50 up to about 27 µM;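 further: cells exposed to compound for two days before readout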). To be noted: JHH-DIPG-1 viability, CellTiter-Glo ATP luminescence.
The nature of experiment [18]: MELAS cybrid and Rieske KO viability enhancers – cell-based, MELAS cybrids, Rieske KO mouse fibroblasts, CellTiter-Glo, primary screen (AID 1508586;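 active means mean z-score across replicates of 1.96 or higher in either the MELAS or the Rieske mutant cell line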;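 further: z relative to plate mean and SD of compound and empty wells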). To be noted: low glucose.
The target in experiment [19] is Mitogen-activated protein kinase 7 (Homo sapiens) (UniProt Q13164). Description: Gal4-ERK5 driven luciferase induction – cell-based, HTS, primary screen (AID 1508626;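 active means luciferase signal above three times the same-plate solvent-only control wells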;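 further: luciferase driven by Gal4-ERK5 fusion binding five Gal4 sites before minimal TATA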). To be noted: HeLa Gal4-ERK5 transactivation, 18 h, at 5 µM, stronger effect = higher value.
Chain of Mitogen-activated protein kinase 7 (Homo sapiens) (Q13164 whole entry, looked up, the tested form may be a part): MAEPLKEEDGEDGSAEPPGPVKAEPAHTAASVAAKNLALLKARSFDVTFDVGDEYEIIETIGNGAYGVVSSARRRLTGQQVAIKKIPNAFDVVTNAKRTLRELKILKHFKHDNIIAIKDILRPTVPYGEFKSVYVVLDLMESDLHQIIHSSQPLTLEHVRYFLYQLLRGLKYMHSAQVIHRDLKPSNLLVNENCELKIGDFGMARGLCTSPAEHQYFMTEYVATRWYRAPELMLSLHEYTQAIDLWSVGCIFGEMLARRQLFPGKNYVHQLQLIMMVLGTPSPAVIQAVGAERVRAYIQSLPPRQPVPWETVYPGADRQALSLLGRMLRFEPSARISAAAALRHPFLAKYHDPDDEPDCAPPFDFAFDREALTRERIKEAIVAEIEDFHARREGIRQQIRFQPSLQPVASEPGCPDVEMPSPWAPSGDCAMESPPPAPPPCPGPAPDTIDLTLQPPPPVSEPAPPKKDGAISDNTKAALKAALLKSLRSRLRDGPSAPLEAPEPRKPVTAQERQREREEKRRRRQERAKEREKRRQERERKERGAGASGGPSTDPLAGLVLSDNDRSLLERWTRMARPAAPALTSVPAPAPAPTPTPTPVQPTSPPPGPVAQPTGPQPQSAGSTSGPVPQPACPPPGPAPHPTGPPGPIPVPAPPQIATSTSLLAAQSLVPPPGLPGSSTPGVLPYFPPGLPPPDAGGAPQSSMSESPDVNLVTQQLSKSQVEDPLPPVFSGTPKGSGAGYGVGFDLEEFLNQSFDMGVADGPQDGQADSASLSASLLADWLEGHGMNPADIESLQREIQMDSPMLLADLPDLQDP
The mark [20] stands for this setting: stronger effect = lower value, cell number ratio, induced over uninduced.
The mark [21] stands for this setting: measured here: relative caspase fold change +Dox/-Dox.
Where [22] appears, read: measured here: total cells with miR-34 induction, stronger effect = lower value.
Setting [23] is: measured here: total cells without miR-34 induction.

Several values for one entry are separate records, joined by “and”; a condition that tells them apart may be missing. Equal entries are not always repeated. Records with an inconclusive call do not appear. Activity calls are given as the source filed them. Unless noted, how the calls were made is not given here.

The viability is the share of living cells, or the viability signal relative to a control. The term inhibition denotes the drop in the measured response relative to a control, in per cent. Broadly, the remaining activity is the signal under treatment as a percentage of the control signal. The term AC50 denotes the midpoint of the concentration-response curve, whichever way the signal moves.

As for `CC(=O)OCC(=O)[C@@]1(O)CC[C@H]2[C@@H]3CCC4=CC(=O)CCC4(C)[C@H]3[C@@H](O)CC21C` (some centres not stated), the mean signal in [1] is 278 (inactive).
For `Nc1nc2ccc(Cl)cc2c2nc(-c3ccco3)nn12`, the period change in [2] was 0.275 h (inactive). Also, in experiment [3], the parasite load remaining is 21.2% (inactive). For the same molecule, in experiment [3], the viability stood at 75.1%. Further, the values for the inhibition in experiment [4], in [7] and in experiment [8] were -2% (inactive), -2.77% (inactive) and -6.26% (inactive), respectively. Also, in experiment [5], the fluorescence ratio (interference) is 1 (inactive). Moreover, the fluorescence ratio in experiment [6] and in experiment [9] was 0.95 (inactive) throughout. Further, the z-score is 0.671 (inactive) in experiment [10]; 0.585 (inactive) and 0.89 (inactive) and -0.13 (inactive) in experiment [14]. The mean signal in [1] was 260 (inactive). The remaining activity in [11] is 120% (inactive). In addition, the fold change in experiment [12] (setting [20]) was 1.05 (inactive) and 0.991 (inactive) and 1.02 (inactive); in experiment [12] (setting [21]) it was 0.947 and 1.47 and 1. The cell count in experiment [12] (setting [22]) is 7130 and 7040 and 7980; in [12] (setting [23]) it was 6800 and 7110 and 7830. For the same molecule, the molecule was called inactive in experiment [13].
For `CCC(=O)O[C@]1(C(=O)CCl)[C@@H](C)C[C@H]2[C@@H]3CCC4=CC(=O)C=CC4(C)[C@@]3(F)[C@@H](O)CC21C` (some centres not stated), the mean signal in experiment [1] is 254 (inactive).
As for `CN[C@@H]1[C@H](O)[C@H](NC)[C@H]2OC3(O)C(=O)C[C@@H](C)O[C@H]3O[C@@H]2[C@H]1O` (some centres not stated), the mean signal in [1] was 224 (inactive).
Turning to `CC(=O)N1CCN(c2ccc(OC[C@H]3CO[C@](Cn4ccnc4)(c4ccc(Cl)cc4Cl)O3)cc2)CC1`, the period change in experiment [2] is -0.195 h (inactive). In addition, the survival in [15] was 3.25 (inactive). Moreover, the results for the inhibition in experiment [4], in experiment [7] and in experiment [8] were -5% (inactive), 4.36% (inactive) and 13.8% (inactive), respectively. Also, the fluorescence ratio (interference) in experiment [5] was 1 (inactive). The fluorescence ratio in experiment [6] is 0.93 (inactive); in experiment [9], 0.91 (inactive). The z-score in experiment [10] is 0.168 (inactive); in [18] (MELAS cybrid survival, CellTiter-Glo 48 h, stronger effect = higher value), 1.22 (inactive) and -0.0928 (inactive); in [18] (Rieske KO mouse fibroblast survival, CellTiter-Glo 72 h), 0.853 and 1.14; in [14], -1.2 (inactive) and -0.985 (inactive) and -1.05 (inactive). Moreover, the mean signal in experiment [1] was 283 (inactive). Also, the remaining activity in experiment [11] is 114% (inactive). The molecule was classed as inactive in experiment [16] and in experiment [13]. Further, in experiment [17], the AC50 was 23.5 µM (active). Moreover, the luciferase signal in experiment [19] was 40 AU (inactive).
For the molecule `CCOC(=O)C1(CCCCCCOc2ccc(Cl)cc2)CO1` (configuration not stated), the parasite load remaining in experiment [3] is 85.5% (inactive). The molecule further returned a viability in experiment [3] of 89%. For the same molecule, the fluorescence ratio in [6] is 1.01 (inactive); in experiment [9], 0.93 (inactive). For the same molecule, the inhibition in [7] is 1.98% (inactive); in experiment [8] it was -2.41% (inactive). The z-score in experiment [10] is -0.326 (inactive); in [14], 0.13 (inactive). For the same molecule, the mean signal in [1] is 266 (inactive). For the same molecule, the fold change in experiment [12] (setting [20]) is 0.886 (inactive); in experiment [12] (setting [21]), 1.28. Moreover, the results for the cell count in [12] (setting [22]) and in experiment [12] (setting [23]) were 7740 and 8740, respectively.
